Experimental data as given in paper PMC7826789 (International Journal of Molecular Sciences, 2021).

How the values were obtained:
Conditions in all cases: Compound Concentration (nM):1000
CDK3 = tested on: CDK3
CDK4-cyclinD1 = tested on: CDK4-cyclinD1
CDK4-cyclinD3 = tested on: CDK4-cyclinD3
CDK4 = tested on: CDK4
CDK5 = tested on: CDK5
CDK7 = tested on: CDK7
CDK8 = tested on: CDK8
CDK9 = tested on: CDK9
CDKL1 = tested on: CDKL1
CDKL2 = tested on: CDKL2
CDKL3 = tested on: CDKL3
CDKL5 = tested on: CDKL5
CHEK1 = tested on: CHEK1
CHEK2 = tested on: CHEK2
CIT = tested on: CIT
CLK1 = tested on: CLK1
CLK2 = tested on: CLK2
CLK3 = tested on: CLK3
CLK4 = tested on: CLK4
CSF1R-autoinhibited = tested on: CSF1R-autoinhibited
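Also: KINOMEscan scanMAX binding as percent activity remaining versus control; lower means stronger binding.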

SMILES	Percent Control (CDK3)	Percent Control (CDK4-cyclinD1)	Percent Control (CDK4-cyclinD3)	Percent Control (CDK4)	Percent Control (CDK5)	Percent Control (CDK7)	Percent Control (CDK8)	Percent Control (CDK9)	Percent Control (CDKL1)	Percent Control (CDKL2)	Percent Control (CDKL3)	Percent Control (CDKL5)	Percent Control (CHEK1)	Percent Control (CHEK2)	Percent Control (CIT)	Percent Control (CLK1)	Percent Control (CLK2)	Percent Control (CLK3)	Percent Control (CLK4)	Percent Control (CSF1R-autoinhibited)
Cl.O=C(Nc1ccc(Oc2ccc3[nH]c(NC(=O)c4ccco4)nc3c2)cc1)Nc1cc(C(F)(F)F)ccc1F [GW683134A]	100%	100%	100%	100%	100%	12%	100%	100%	77%	6.5%	100%	100%	88%	97%	0.4%	47%	89%	100%	44%	79%
Cc1cc(O)cc(C)c1/C=C/c1cncc(C(N)=O)c1 [GW435821X]	100%	97%	100%	100%	100%	100%	72%	100%	100%	100%	100%	100%	100%	99%	98%	89%	100%	100%	74%	87%
COc1ccc2cc(-c3c(-c4ccncc4)nc(-c4ccc(S(C)(=O)=O)cc4C)n3C)ccc2c1 [SB-633825]	100%	68%	90%	91%	95%	85%	78%	74%	87%	100%	86%	82%	88%	100%	100%	96%	87%	97%	62%	66%
COc1ccc(COc2ccc(Cc3cnc(N)nc3N)cc2OC)cc1 [GW632580X]	100%	99%	93%	94%	93%	100%	100%	100%	82%	100%	90%	84%	91%	100%	80%	100%	91%	100%	100%	–
COc1cc(C)c(N(C)C(=O)CN(C)C)cc1Nc1nc(Nc2cccc(F)c2C(N)=O)c2cc[nH]c2n1 [GSK2219385]	92%	89%	100%	90%	100%	73%	100%	100%	79%	100%	100%	44%	92%	69%	100%	54%	58%	91%	67%	100%
CC(C)COC(=O)c1ccc2c(c1)/C(=C/Nc1ccc(S(N)(=O)=O)cc1)C(=O)N2 [GW416981X]	42%	3.8%	13%	91%	36%	3.7%	86%	100%	52%	24%	64%	5.1%	100%	42%	86%	18%	2.3%	98%	41%	95%
NS(=O)(=O)c1ccc(N/N=C2\C(=O)Nc3ccc(C(=O)NCCc4c[nH]cn4)cc32)cc1 [GW300660X]	100%	12%	30%	100%	100%	33%	100%	100%	55%	100%	100%	36%	100%	64%	100%	72%	5.5%	100%	76%	90%
NS(=O)(=O)c1ccc(N/N=C2\C(=O)Nc3ccc(C(=O)NCc4ccncc4)cc32)cc1 [GW300657X]	66%	13%	12%	84%	77%	13%	75%	100%	46%	99%	84%	6.5%	100%	67%	87%	67%	17%	92%	75%	83%
CCS(=O)(=O)c1ccc(OC)c(Nc2ncc(-c3cccc(OC)c3)o2)c1 [GW580509X]	100%	93%	93%	99%	100%	84%	100%	100%	98%	98%	100%	59%	100%	100%	100%	6.9%	3.9%	71%	15%	43%
C[C@@H](Oc1cc(-n2cnc3ccc(OC4CCN(C)CC4)cc32)sc1C(N)=O)c1ccccc1Cl [GSK579289A]	90%	100%	69%	94%	100%	70%	100%	100%	53%	100%	100%	100%	90%	100%	78%	62%	88%	87%	95%	73%
CCc1ccc(Oc2nccc(-c3c(-c4ccc(F)cc4)ncn3C3CCNCC3)n2)cc1 [SB-242719]	100%	94%	76%	91%	100%	88%	86%	100%	86%	96%	100%	84%	90%	84%	1.2%	100%	70%	100%	100%	77%
CN(C)CCNC(=O)Nc1ccc(N(C)c2ccnc(Nc3ccc(CS(C)(=O)=O)cc3)n2)cc1.Cl [GW830900A]	100%	81%	100%	97%	85%	65%	75%	98%	88%	28%	100%	100%	100%	93%	100%	85%	94%	99%	100%	41%
COc1cccc(-n2ncc3c(N/N=C/c4ccncc4)ncnc32)c1 [GW784752X]	100%	49%	72%	93%	90%	8.1%	100%	100%	51%	46%	46%	5.1%	100%	87%	86%	42%	61%	100%	45%	96%
NS(=O)(=O)c1ccc(Nc2ncc(-c3ccccc3)o2)cc1 [GW572399X]	100%	60%	88%	95%	100%	21%	93%	100%	80%	65%	100%	100%	100%	100%	100%	100%	100%	100%	100%	58%
CN(C)c1cc2c(Nc3ccc4c(cnn4Cc4ccccc4)c3)ncnc2cn1 [GW282974X]	100%	81%	84%	89%	39%	82%	100%	100%	75%	100%	100%	40%	85%	2.9%	79%	75%	86%	100%	100%	100%
CCS(=O)(=O)c1ccc(OC)c(Nc2ncc(-c3cccc(F)c3)o2)c1 [GW621970X]	100%	99%	100%	100%	100%	85%	100%	100%	100%	100%	100%	60%	100%	100%	100%	19%	12%	75%	23%	6.2%
CC1=C(C(=O)Nc2ccc3[nH]ncc3c2)C(c2ccc(Cl)c(Cl)c2)CC(=O)N1 (stereo not drawn) [GSK299115A]	100%	74%	100%	80%	100%	83%	47%	100%	96%	80%	95%	97%	95%	100%	100%	75%	67%	78%	52%	74%
COc1cc2ncn(-c3cc(O[C@H](C)c4ccccc4Cl)c(C(N)=O)s3)c2cc1OC [GSK237701A]	100%	81%	100%	86%	100%	76%	48%	100%	94%	86%	76%	100%	100%	100%	100%	81%	90%	77%	68%	70%
NS(=O)(=O)c1ccc(N/N=C2\C(=O)Nc3ccc(Cl)cc32)cc1 [GW280670X]	100%	77%	100%	100%	100%	100%	100%	100%	96%	78%	100%	100%	100%	100%	100%	100%	100%	100%	96%	60%
CN1CCN(C(=O)c2ccc(NC(=O)Nc3ccc(N(C)c4ccnc(Nc5ccc(CS(C)(=O)=O)cc5)n4)cc3)cc2)CC1.Cl [GW830263A]	100%	77%	89%	83%	91%	61%	85%	69%	73%	1.7%	72%	100%	100%	68%	79%	84%	54%	95%	100%	8.8%
